The values below come from PubChem BioAssay (EPA / NIEHS).

In assay [1] the target is Estrogen receptor beta (Homo sapiens) (UniProt Q92731). As to the kind of experiment: OT_ER_ERbERb_1440: Odyssey Thera (OT) 24-hour HEK293T Protein-Complementation Assay for Estrogen Receptor-beta/-beta Homodimer (AID 2283380).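 Further: fluorescence gain from ER beta LBD homodimer complementation read by laser scanning cytometry; scored as signal increase over DMSO baseline for both agonists and antagonists.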 A digest of the protocol: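 HEK293T cells stably expressing human ER-beta LBD (aa 310-547) PCA homodimer pair, dosed 24 h; formaldehyde-fixed, Draq5-stained. Readout: increase in nuclear (agonist) or nuclear plus cytoplasmic (antagonist) fluorescence intensity versus DMSO, gain-of-signal fitting.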
Chain of Estrogen receptor beta (Homo sapiens) (Q92731 whole entry, looked up, the tested form may be a part): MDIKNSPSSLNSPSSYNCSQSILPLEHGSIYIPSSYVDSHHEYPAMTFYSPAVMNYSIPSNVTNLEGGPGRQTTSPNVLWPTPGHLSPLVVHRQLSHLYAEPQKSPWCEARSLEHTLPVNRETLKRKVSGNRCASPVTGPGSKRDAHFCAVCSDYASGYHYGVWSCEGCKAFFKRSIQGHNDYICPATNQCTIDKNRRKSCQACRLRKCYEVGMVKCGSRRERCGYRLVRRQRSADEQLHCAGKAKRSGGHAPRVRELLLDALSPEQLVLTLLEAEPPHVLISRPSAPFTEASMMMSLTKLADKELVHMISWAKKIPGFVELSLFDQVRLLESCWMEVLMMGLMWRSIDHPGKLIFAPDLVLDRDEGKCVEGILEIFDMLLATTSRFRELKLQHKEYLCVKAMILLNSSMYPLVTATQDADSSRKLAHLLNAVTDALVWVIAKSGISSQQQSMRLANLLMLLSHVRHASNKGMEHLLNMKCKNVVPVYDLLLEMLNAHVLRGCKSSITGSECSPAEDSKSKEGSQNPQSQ

For assay [2], the target named is Bile acid receptor (Homo sapiens) (UniProt Q96RI1). As to the kind of experiment: OT_FXR_FXRSRC1_0480: Odyssey Thera (OT) 8-hour HEK293T Protein-Complementation Assay for Farnesoid X receptor/SRC-1 Co-activator (AID 2283383). The method, boiled down:
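Co-activator recruitment to FXR was measured in living HEK293T cells, where interaction of the two fused partners restored an active fluorescent reporter. Signal gain after 8 h treatment was referenced to DMSO.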

Assay [3] has the same target. As to the kind of experiment: OT_FXR_FXRSRC1_1440: Odyssey Thera (OT) 24-hour HEK293T Protein-Complementation Assay for Farnesoid X receptor/SRC-1 Co-activator (AID 2283384). A digest of the protocol:
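Cell-based binding reporter: interaction of FXR with SRC-1 brings reporter fragments together, giving a fluorescence signal read 24 h after dosing of HEK293T cells.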

Assay [4] deals with Retinoic acid receptor RXR-alpha (Homo sapiens) (UniProt P19793). As to the kind of experiment: OT_NURR1_NURR1RXRa_0480: Odyssey Thera (OT) 8-hour HEK293T Protein Complementation Assay for Nurr1/retinoid X receptor (RXR) (AID 2283385). The method, boiled down: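 Compounds are applied to HEK293T cells carrying Nurr1 and RXRα linked to reporter fragments. After 8 h, fluorescence intensity reports heterodimer formation, with DMSO as baseline.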
Chain of Retinoic acid receptor RXR-alpha (Homo sapiens) (P19793 whole entry, looked up, the tested form may be a part): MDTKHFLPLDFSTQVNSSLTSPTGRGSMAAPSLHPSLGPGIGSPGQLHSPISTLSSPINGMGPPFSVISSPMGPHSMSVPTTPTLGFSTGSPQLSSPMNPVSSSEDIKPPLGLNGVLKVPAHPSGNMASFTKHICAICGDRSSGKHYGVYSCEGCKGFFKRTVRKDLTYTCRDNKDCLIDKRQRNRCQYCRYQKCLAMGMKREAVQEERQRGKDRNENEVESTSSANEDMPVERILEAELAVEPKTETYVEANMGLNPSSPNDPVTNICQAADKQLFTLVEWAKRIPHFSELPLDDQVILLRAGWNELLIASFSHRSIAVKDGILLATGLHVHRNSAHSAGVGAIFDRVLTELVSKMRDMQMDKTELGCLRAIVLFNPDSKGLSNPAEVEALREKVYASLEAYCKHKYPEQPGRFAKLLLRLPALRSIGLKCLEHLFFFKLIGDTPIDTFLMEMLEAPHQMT

Assay [5] deals with Peroxisome proliferator-activated receptor gamma (Homo sapiens) (UniProt P37231). As to the kind of experiment: OT_PPARg_PPARgSRC1_0480: Odyssey Thera (OT) 8-hour Protein-Complementation Assay for Peroxisome Proliferator-activated Receptor Gamma / SRC-1 Co-activator (AID 2283387).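 Further: nuclear to cytoplasmic split Venus YFP fluorescence ratio reporting PPARg SRC-1 interaction.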 A digest of the protocol: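 Protein-fragment complementation of split Venus YFP reports PPARg/SRC-1 interaction in HEK293T (transfected 48 h before treatment), exposed 8 h. Readout: N/C fluorescence ratio at 488 nm from imaging, Draq5 for segmentation, positive fit relative to DMSO.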
Chain of Peroxisome proliferator-activated receptor gamma (Homo sapiens) (P37231 whole entry, looked up, the tested form may be a part): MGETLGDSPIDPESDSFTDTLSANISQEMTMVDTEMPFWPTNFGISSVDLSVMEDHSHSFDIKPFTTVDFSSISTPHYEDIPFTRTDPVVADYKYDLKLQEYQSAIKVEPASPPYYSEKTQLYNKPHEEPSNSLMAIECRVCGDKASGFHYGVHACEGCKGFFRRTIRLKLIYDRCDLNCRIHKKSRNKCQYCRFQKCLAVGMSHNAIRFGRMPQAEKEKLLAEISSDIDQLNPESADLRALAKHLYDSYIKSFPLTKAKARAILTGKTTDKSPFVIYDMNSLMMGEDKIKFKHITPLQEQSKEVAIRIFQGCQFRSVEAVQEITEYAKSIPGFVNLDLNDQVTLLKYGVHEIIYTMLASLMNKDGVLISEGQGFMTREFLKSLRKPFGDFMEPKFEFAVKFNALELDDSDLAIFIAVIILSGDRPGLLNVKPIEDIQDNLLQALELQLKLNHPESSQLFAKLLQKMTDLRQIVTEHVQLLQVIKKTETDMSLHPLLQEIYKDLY

In assay [6] the target is Retinoic acid receptor RXR-alpha (Homo sapiens) (UniProt P19793). Description: OT_NURR1_NURR1RXRa_1440: Odyssey Thera (OT) 24-hour HEK293T Protein Complementation Assay for Nurr1/retinoid X receptor (RXR) (AID 2283386). The method, boiled down: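 Measured as fluorescence from a reconstituted split reporter, this 24 h HEK293T complementation assay scores compound-induced gain of Nurr1/RXRα association relative to DMSO.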

Structures are written as SMILES. Records with an inconclusive call do not appear. Active and inactive are the calls of the source. How the source made its calls: active means hit-call score of the fitted dose curve at least 0.9, where 1 is the maximum; inconclusive means response in the unintended direction; inactive means score below 0.9.

Chain of Bile acid receptor (Homo sapiens) (Q96RI1 whole entry, looked up, the tested form may be a part): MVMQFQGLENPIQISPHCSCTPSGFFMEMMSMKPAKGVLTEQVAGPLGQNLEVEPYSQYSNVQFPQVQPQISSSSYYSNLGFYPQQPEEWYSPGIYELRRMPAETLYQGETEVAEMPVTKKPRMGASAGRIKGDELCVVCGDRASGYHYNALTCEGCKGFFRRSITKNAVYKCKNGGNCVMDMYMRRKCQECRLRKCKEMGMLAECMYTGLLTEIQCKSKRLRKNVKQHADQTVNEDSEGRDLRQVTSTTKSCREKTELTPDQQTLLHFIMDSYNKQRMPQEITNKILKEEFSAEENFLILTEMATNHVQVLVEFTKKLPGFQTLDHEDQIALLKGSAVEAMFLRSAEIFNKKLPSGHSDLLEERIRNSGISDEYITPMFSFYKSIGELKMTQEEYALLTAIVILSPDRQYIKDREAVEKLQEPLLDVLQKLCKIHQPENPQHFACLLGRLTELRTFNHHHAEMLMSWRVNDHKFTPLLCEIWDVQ

In the case of `CSCCC=O`, the call in assay [1], in assay [2], in assay [3], in assay [4] and in assay [5] was inactive.
The AC50 is the midpoint of the concentration-response curve, whichever way the signal moves. As for `O=C1NC2NC(=O)NC2N1` (stereo not given), the AC50 in assay [1] was 7.06 µM (active). The result in assay [2], in assay [3], in assay [4] and in assay [6] was inactive.
On to `O=C(c1ccccc1)C(O)c1ccccc1` (stereo not given), for which, in assay [1], the result was inactive.
`CCCCCCCCc1ccc(S(=O)(=O)O)cc1`: the result in assay [1], in assay [2] and in assay [3] was inactive.
For `Cc1cc(S(=O)(=O)O)ccc1N=Nc1c(O)ccc2ccccc12`, the molecule was called inactive in assay [1], in assay [3] and in assay [6].
As to `CCCCC(CC)COC(=O)c1ccc(O)cc1` (stereo not given), the AC50 in assay [1] is 1.92 µM (active). Also, the outcome in assay [4] was inactive.
As for `Clc1ccc(C(c2ccccc2Cl)C(Cl)Cl)cc1` (stereo not given), in assay [1], the AC50 is 5.53 µM (active). Moreover, in assay [4], the call was inactive.
Turning to `C1=CC2C3C=CC(C3)C2C1` (stereo not given), the outcome in assay [1], in assay [2], in assay [4] and in assay [6] was inactive.
Turning to `O=Cc1ccccc1S(=O)(=O)O`, the result in assay [1], in assay [4] and in assay [6] was inactive.
On to `c1ccc(Oc2ccccc2)cc1`, for which the call in assay [1], in assay [2] and in assay [4] was inactive.
With `CCC1(C)NC(=O)NC1=O` (stereo not given), the result in assay [1], in assay [2] and in assay [6] was inactive.
Consider `O=P(O)(O)O`, for which the molecule was classed as inactive in assay [1], in assay [4] and in assay [6].
`COc1ccccc1N=Nc1c(S(=O)(=O)O)cc2cc(S(=O)(=O)O)cc(NC(C)=O)c2c1O`: the call in assay [1], in assay [4] and in assay [6] was inactive.
Turning to `CCCCC(CC)COC(C)=O` (stereo not given), the result in assay [1], in assay [4] and in assay [6] was inactive.
For `CN(C)c1cccc(O)c1`, the molecule was classed as inactive in assay [1] and in assay [6].
Turning to `C=C[Si]1(C)O[Si](C)(C=C)O[Si](C)(C=C)O[Si](C)(C=C)O1` (stereo not given), the molecule was classed as inactive in assay [1], in assay [4] and in assay [6].
Consider `CC(C)c1ccccc1O`, for which the molecule was classed as inactive in assay [1], in assay [2], in assay [4] and in assay [6].
Take `CN1C(=O)c2ccccc2C1=O`: the call in assay [1], in assay [4], in assay [6] and in assay [5] was inactive.
Take `C=Cc1ccc(C)cc1`: the outcome in assay [1] and in assay [6] was inactive.
As to `CC(C)Nc1nc(N)nc(Cl)n1`, the result in assay [1], in assay [4] and in assay [6] was inactive.
As to `COC(=O)c1ccc(C)cc1C1=NC(C)(C(C)C)C(=O)N1` (stereo not given) (tested in a mixture with another compound), the molecule was classed as inactive in assay [1], in assay [4], in assay [6] and in assay [5].
With `Cc1ccc(S(=O)(=O)Oc2ccc(N=Nc3ccc(-c4ccc(N=Nc5c(O)ccc6cc(S(=O)(=O)O)cc(S(=O)(=O)O)c56)c(C)c4)cc3C)cc2)cc1`, the result in assay [1], in assay [3], in assay [6] and in assay [5] was inactive. The AC50 in assay [4] was 35 µM (active).
For the molecule `CCCCCC(C)=O`, the outcome in assay [1], in assay [4], in assay [6] and in assay [5] was inactive.
On to `CC(C=O)Cc1ccc(C(C)(C)C)cc1` (stereo not given), for which the call in assay [1], in assay [3], in assay [4], in assay [6] and in assay [5] was inactive.
Turning to `CC1CC(O)CC(C)(C)C1` (stereo not given), the molecule was classed as inactive in assay [1], in assay [3] and in assay [5].
Consider `COS(=O)(=O)O`, for which the molecule was classed as inactive in assay [1], in assay [2] and in assay [6].
In the case of `C=C(C)[C@@H]1CC=C(C)C(=O)C1`, the outcome in assay [1], in assay [4] and in assay [6] was inactive.
Regarding `CN1CCOCC1`, the call in assay [1], in assay [4] and in assay [6] was inactive.
Take `CCCCCCCCCCCCN1CCCCCC1=O`: the molecule was called inactive in assay [1]. Further, the AC50 in assay [2] is 11.3 µM (active); in assay [4] it was 44.3 µM (active).
For the molecule `CC(=O)O[C@@H]1CC2CCC1(C)C2(C)C` (stereo not given in full), the result in assay [1], in assay [2], in assay [4], in assay [6] and in assay [5] was inactive.
For `C#CC(C)(O)CC(C)C` (stereo not given), the molecule was classed as inactive in assay [1], in assay [4], in assay [6] and in assay [5].
`C=C1CC[C@H](O)C/C1=C/C=C1\CCC[C@]2(C)[C@@H]([C@H](C)/C=C/[C@H](C)C(C)C)CC[C@@H]12`: the outcome in assay [1], in assay [4], in assay [6] and in assay [5] was inactive. Further, the AC50 in assay [2] was 36.8 µM (active).
On to `CCCCCCCC(=O)OCC(O)CO` (stereo not given), for which the molecule was classed as inactive in assay [1], in assay [4] and in assay [5].
`CCCCCCC(C)(C)S`: the outcome in assay [1], in assay [4] and in assay [6] was inactive.
Consider `OC[C@H]1O[C@@H]2O[C@H]3[C@H](O)[C@@H](O)[C@@H](O[C@H]4[C@H](O)[C@@H](O)[C@@H](O[C@H]5[C@H](O)[C@@H](O)[C@@H](O[C@H]6[C@H](O)[C@@H](O)[C@@H](O[C@H]7[C@H](O)[C@@H](O)[C@@H](O[C@H]8[C@H](O)[C@@H](O)[C@@H](O[C@H]9[C@H](O)[C@@H](O)[C@@H](O[C@H]1[C@H](O)[C@H]2O)O[C@@H]9CO)O[C@@H]8CO)O[C@@H]7CO)O[C@@H]6CO)O[C@@H]5CO)O[C@@H]4CO)O[C@@H]3CO`, for which the result in assay [1] and in assay [4] was inactive.
Regarding `O=[N+]([O-])c1ccc(O)cc1C(F)(F)F`, the results for the AC50 in assay [1], in assay [3] and in assay [6] were 68.4 µM (active), 77.1 µM (active) and 86.8 µM (active), respectively. Further, the outcome in assay [2] and in assay [5] was inactive.
Turning to `CCCCOC(=O)CCCCCCCC(=O)OCCCC`, the molecule was called inactive in assay [1], in assay [2], in assay [4], in assay [6] and in assay [5].
For `ON=C1CCCCC1`, the call in assay [1], in assay [4], in assay [6] and in assay [5] was inactive.
